The results in this text go back to PubChem BioAssay AID493030 (The Scripps Research Institute Molecular Screening Center, 2011).

Among all 2,300 compounds or so, about 1,500 (65%) were called active. The set was probably picked from earlier hits. A selection follows. Unmarked numbers belong to inactive results.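 The calls were made as follows: active = mean inhibition over three repeats above a set limit taken from the earlier primary screen (cut at about 30% in these data); inactive = the rest.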

The target of this assay is Platelet-activating factor acetylhydrolase 2, cytoplasmic (Homo sapiens) (UniProt Q99487). In words: PAFAH2 enzyme inhibitors, confirmation, biochemical, fluorescence polarization, human (AID 493030).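 Also: inhibitor blocks binding of rhodamine activity probe so polarization falls; 0% = enzyme with DMSO and 100% = wells lacking PAFAH2 protein.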 To be noted: recombinant PAFAH2, FP-rhodamine activity probe, at 3.39 µM, stronger effect = higher value. (Polarisation of emitted light reports the rotation of a fluorescent probe.)
Turning to `O=C(Cc1ccc(S(=O)(=O)N2CCOCC2)s1)NCCOc1ccccc1F`, the inhibition was 30.5% (active). The value for `O=C(Nc1nnc(SCc2c(Cl)cccc2Cl)s1)C1CCCO1` (stereo not drawn) was 24%; that for `CC(=O)c1c(C)[nH]c(C(=O)OCC(=O)NCCC(C)C)c1C` was 22.4%. The value for `COc1ccc(S(=O)(=O)N2CCOCC2)cc1NC(=O)CC1CC2CCC1C2` (stereo not drawn) was 60.8% (active). Consider `O=[N+]([O-])c1ccc(C=Nc2ccc(Cl)cc2Cl)s1`, for which the inhibition is 7.11%. For the molecule `O=C(COC(=O)/C=C/c1cccc(Cl)c1)NCc1cccs1`, the inhibition is 35% (active).

In the case of `O=C(Nc1nnc(SCc2c(Cl)cccc2Cl)s1)c1cccc([N+](=O)[O-])c1`, the inhibition is 52% (active). Consider `Cc1ccc(/C=C/C(=O)OCC(=O)NCc2ccc(Cl)cc2)o1`, for which the inhibition was 42.2% (active). The value for `CCOC(=O)CCCN1CC(O)=C(c2nc3ccccc3s2)C1=N` was 28.1%. In the case of `O=C(COC(=O)c1cccnc1Cl)NC12CC3CC(CC(C3)C1)C2` it was 74.8% (active); in that of `Cc1ccc(-c2nc3c(cnn3-c3ccccc3)c(=O)o2)cc1`, 44% (active). In the case of `CCc1c(SCCC(=O)O)nc2ccccc2c1C` it was -1.24%; in that of `O=C(COC(=O)/C=C/c1ccc(OC(F)F)cc1)NC1CCCCC1`, 62.1% (active); in that of `O=C(Nc1nnc(SCc2ccccc2Cl)s1)c1cccc([N+](=O)[O-])c1`, 22.6%. Turning to `COc1ccc(C(=O)OCC(=O)c2ccc(Cl)s2)c(OC)c1OC`, the inhibition was 73.5% (active). Turning to `Cc1cc(C)cc(NC(=O)COC(=O)c2cc(C)oc2C)c1`, the inhibition is 61.5% (active).

Regarding `CC(C)CNC(=O)COC(=O)/C=C/c1ccco1`, the inhibition was 70.3% (active). For `COCCNC(=O)/C(C#N)=C/c1cccc(OCc2ccccc2)c1`, the inhibition is 12%. Regarding `Cc1c(Cl)cnc(NC(=O)COC(=O)C2CCCC2)c1Cl`, the inhibition was 15.8%. As for `COc1ccc(C(=O)OCC(=O)NCC2CCCCC2)cc1S(=O)(=O)N1CCCc2ccccc21`, the inhibition is 60.8% (active). The value for `O=C(COC(=O)C1CCCCC1)Nc1ccc([N+](=O)[O-])cc1` was 40.8% (active); that for `O=C(O)c1ccccc1N=N/C(=N/Nc1cc(S(=O)(=O)O)ccc1O)c1ccccc1` was 8.84%; that for `COc1ccccc1CNC(=O)COC(=O)c1cccs1` was 41.8% (active). With `O=C(COC(=O)c1cccs1)NCc1cccs1`, the inhibition is 45.9% (active). On to `O=c1oc(-c2ccco2)nc2sc3c(c12)CCCCC3`, for which the inhibition was 34.2% (active). For `O=C(COC(=O)c1ccccc1C(=O)c1ccccc1)c1ccco1`, the inhibition was 33.5% (active). The value for `CCC(C)c1ccc(NC(=O)COC(=O)C2CCCC2)cc1` (stereo not drawn) was 21.6%.

With `O=C(COC(=O)/C=C/c1ccc(Br)o1)Nc1cccc(S(=O)(=O)N2CCOCC2)c1`, the inhibition is 26.4%. In the case of `COc1cc(/C=C/C(=O)OCC(=O)NCCCc2ccccc2)ccc1O` it was 35.2% (active). For `CN(C)S(=O)(=O)c1cccc(NC(=O)COC(=O)/C=C/c2cccs2)c1`, the inhibition was 58.5% (active). Turning to `Cc1ccc(NC(=O)COC(=O)C2CC2)cc1S(=O)(=O)N1CCOCC1`, the inhibition is 61.3% (active).

As to `COc1ccc(S(=O)(=O)N2CCOCC2)cc1NC(=O)Cc1coc2cc(C)ccc12`, the inhibition is 46.8% (active). In the case of `O=C(COC(=O)c1ccccc1Cl)NC1CCCCCCC1` it was 70.3% (active); in that of `CC(C)(C)c1csc(NC2=NS(=O)(=O)c3ccccc32)n1`, 29.4%; in that of `Cc1cccc(/C=N/NC(=O)CNc2cccc3ccccc23)n1`, 30.5% (active). With `O=C(OCc1nc2ccccc2[nH]1)C1CCCCC1`, the inhibition is 51.7% (active).

`COc1ccc(/C=N/N(C)C2=NS(=O)(=O)c3ccccc32)cc1OC`: the inhibition was 9.39%. In the case of `Cc1ccc(C(=O)OCC(=O)Nc2ccc(Cl)cn2)cc1S(=O)(=O)N1CCOCC1`, the inhibition was 54.4% (active). In the case of `COc1cc(NC(=O)COC(=O)c2ccc([N+](=O)[O-])s2)cc(OC)c1OC` it was 35.9% (active); in that of `CC(C)c1ccc(NC(=O)COC(=O)c2ccc(CN3CCCC3=O)cc2)cc1`, 66.8% (active); in that of `COc1cc(/C=C/C(=O)OCC(=O)Nc2cccc(Oc3ccccc3)c2)ccc1O`, 61.8% (active). As to `Cc1cc(C(=O)OCC(=O)Nc2ccccc2Cl)c(C)o1`, the inhibition is 31.5% (active). In the case of `CS(=O)(=O)c1ccc(Cl)c(NC(=O)COC(=O)c2cccc(S(=O)(=O)N3CCCC3)c2)c1` it was 21.3%; in that of `CC(C)(C)c1ccc(/C=C2\Oc3c(ccc(O)c3CN3CCN(CCO)CC3)C2=O)cc1`, 66.7% (active). In the case of `Cc1ccc(S(=O)(=O)N(C)C)cc1NC(=O)COC(=O)/C=C/c1cccs1` it was 51.7% (active); in that of `C=CCOc1ccc(/C=C/C(=O)OCC(=O)NC2CCCCCC2)cc1`, 77.1% (active). The value for `O=C(COC(=O)c1ccc([N+](=O)[O-])o1)NC12CC3CC(CC(C3)C1)C2` was 46.4% (active); that for `O=C(OCc1cn(-c2ccc(Cl)c(Cl)c2)nn1)c1ccccc1Cl` was 43.1% (active); that for `NC(=O)Nc1ccc(C(=O)OCC(=O)NC2CCCc3ccccc32)cc1` (stereo not drawn) was 67.4% (active).

For the molecule `COc1ccc(C(=O)O/N=C(\N)Cc2ccc(Cl)cc2Cl)cc1OC`, the inhibition is 80.9% (active). The value for `COc1ccccc1CNC(=O)COC(=O)c1sc(C)nc1C` was 21%. Take `O=C(COC(=O)c1n[nH]c2ccccc12)NCc1ccccc1`: the inhibition is 28.3%. Regarding `COc1ccc(C(=O)OCC(=O)NCCCc2ccccc2)cc1OC`, the inhibition is 53.5% (active). In the case of `Cc1cc(C(=O)OCC(=O)Nc2ccc(F)c(F)c2)c(C)o1` it was 74.4% (active); in that of `CC(=O)Oc1ccc(-c2nc3c(C)cccc3c(=O)o2)cc1`, 23.6%; in that of `O=C(COC(=O)c1ccccc1SCC(=O)NC1CCCCC1)NC1CCCCC1`, 73.7% (active). Take `O=C(COC(=O)c1ccccc1)Nc1cccc(S(=O)(=O)N2CCOCC2)c1`: the inhibition was 33.4% (active). The value for `Cc1ccc2c(=O)oc(N(C)C)nc2c1` was 38.2% (active); that for `O=C(COC(=O)c1ccc2c(c1)OCCO2)NCc1ccccc1Cl` was 78.9% (active); that for `O=C(COC(=O)/C=C/c1ccc(S(=O)(=O)N2CCCCCC2)cc1)NCc1ccccc1Cl` was 24.4%. The value for `Cc1cc(C(=O)NNC(=O)c2ccccc2O)c(C)o1` was 23.2%; that for `COc1ccc(/C=C/C(=O)OCC(=O)NC2CCCCCC2)cc1OC` was 79.4% (active); that for `COc1cc(C(=O)OCC(=O)NC23CC4CC(CC(C4)C2)C3)cc(OC)c1OC` was 67.7% (active). The value for `COCC1CCN(C(=O)c2ccc3oc(Cc4ccccc4)nc3c2)C1` (stereo not drawn) was 40.8% (active); that for `O=C(COC(=O)c1ccc2ncsc2c1)Nc1ccc(Cl)cc1` was 76.2% (active).

With `C/C=C/C=C/C(=O)OCC(=O)Nc1ccc(Cl)cc1`, the inhibition was 82.9% (active). For `Cc1cc(C(=O)COC(=O)C2CC2)c(C)n1-c1ccc(F)cc1`, the inhibition was 36.1% (active). The value for `O=C(COC(=O)c1ccccc1SCC(=O)N1CCCC1)Nc1ccccc1OC(F)F` was 25.9%; that for `O=c1oc(/C=C/c2ccccc2)nc2ccccc12` was 79.7% (active). The value for `COc1ccc(C(=O)OCC(=O)Nc2cccc(C(C)=O)c2)cc1OC` was 79% (active); that for `COc1ccccc1Nc1nc(N)nc(CSC(=S)N2CCOCC2)n1` was 26.7%; that for `O=C(COC(=O)c1cccs1)Nc1ccccc1Cl` was 55.6% (active). In the case of `Cn1cccc1C(=O)OCC(=O)c1ccc(Br)s1` it was 21%; in that of `O=C(COC(=O)c1n[nH]c2ccccc12)Nc1ccccc1Br`, 38.6% (active). Consider `CCN(CC)c1ccc(C(=O)OCC(=O)c2ccco2)cc1`, for which the inhibition is 40.6% (active). In the case of `COc1ccc(NC(=O)CC(NC(C)c2ccccc2)C(=O)O)cc1` (stereo not drawn) it was 1.53%. `O=C(NNC(=O)c1ccccc1O)c1ccccc1O`: the inhibition is 20.3%. The value for `COc1ccc(C(=O)ON=C2c3ccccc3-c3ccccc32)cc1OC` was 68.7% (active); that for `Oc1c(Cl)cc(Cl)c(Cl)c1Cc1c(O)c(Cl)cc(Cl)c1Cl` was 23.1%; that for `COc1ccc(/C=C/C(=O)OCC(=O)NCc2cccs2)cc1OC` was 56.9% (active).

For the molecule `CCC(C)C(NC(=O)C1CCC(=O)N1C(=O)OCc1ccccc1)C(=O)NC(C(=O)N1CCCC1C(N)=O)C(C)CC` (stereo not drawn), the inhibition was 40.4% (active). `Nc1ccc(C(=O)OCC(=O)NC2CCCc3ccccc32)cc1[N+](=O)[O-]` (stereo not drawn): the inhibition is 52.2% (active). As to `Cc1ccc(/C=C/C(=O)OCC(=O)Nc2cccnc2Cl)cc1`, the inhibition was 23.7%. In the case of `CCn1c(/C=N/NC(=O)c2ccc(OC)cc2)nc2ccccc21` it was 6.41%; in that of `COc1ccc(OC)c(/C=C/C(=O)OCC(=O)Nc2ccc3c(c2)OCCO3)c1`, 48.2% (active).

For `Cc1ccc2c(c1)C1CN(C)CCC1N2C(=O)c1ccccc1NS(=O)(=O)c1ccc(F)cc1C` (stereo not drawn), the inhibition is 34.1% (active). Regarding `O=c1oc(-c2ccccc2NS(=O)(=O)c2ccc(Cl)cc2)nc2ccccc12`, the inhibition was 76.7% (active). In the case of `C=CCOc1ccc(/C=C/C(=O)OCC(=O)NC(C)c2ccc(F)cc2)cc1` (stereo not drawn) it was 32.5% (active). In the case of `CCc1ccc(C(=O)OCC(=O)Nc2cccc(S(=O)(=O)NC3=NCCCCC3)c2)cc1` it was 51.8% (active); in that of `O=C(ON=C1CCN(S(=O)(=O)c2ccccc2)CC1)c1ccc(Cl)cc1`, 87.2% (active); in that of `COc1ccc(S(=O)(=O)N2CCOCC2)cc1NC(=O)Cc1c(F)cccc1Cl`, 24.1%. In the case of `O=C(COC(=O)C12CC3CC(CC(O)(C3)C1)C2)NC12CC3CC(CC(C3)C1)C2` it was 77.7% (active). Consider `Cc1ccc(Cl)cc1NC(=O)COC(=O)C1CCCCC1`, for which the inhibition was 17.7%. The value for `Oc1oc(-c2ccccc2Br)nc1/C=N/c1ccccn1` was 52.6% (active); that for `COc1cccc(C(=O)n2ccc(-c3cccs3)n2)c1` was 11.4%.

`N#Cc1cccc(NC(=O)COC(=O)c2ccccc2C(=O)c2ccc(Cl)c([N+](=O)[O-])c2)c1`: the inhibition is 34.2% (active).

Consider `Clc1ccccc1CSc1nnc(-c2ccco2)c(-c2ccco2)n1`, for which the inhibition is 16.4%. In the case of `O=c1[nH]n(-c2ccc([N+](=O)[O-])cc2)c(=O)c2ccccc12` it was 32.6% (active).

In general, inhibition refers to the drop in the measured response relative to a control, in per cent.
